# Assay results published in PubChem BioAssay (EPA / NIEHS).
# Inconclusive results are not listed. Activity calls are given as the source filed them. The calls were made as follows: active = hit-call score of the fitted dose curve at least 0.9, where 1 is the maximum; inconclusive = response in the unintended direction; inactive = score below 0.9.
# Tests used:
# [1] = target: Cellular tumor antigen p53 (Homo sapiens) (UniProt P04637); assay: TOX21_p53_BLA_p2_ratio: Tox21 HCT-116 p53 Agonism Beta-lactamase Assay, Ratio, Phase 2 (AID 2283592)
# Cellular tumor antigen p53 (Homo sapiens), sequence (P04637 whole entry, looked up): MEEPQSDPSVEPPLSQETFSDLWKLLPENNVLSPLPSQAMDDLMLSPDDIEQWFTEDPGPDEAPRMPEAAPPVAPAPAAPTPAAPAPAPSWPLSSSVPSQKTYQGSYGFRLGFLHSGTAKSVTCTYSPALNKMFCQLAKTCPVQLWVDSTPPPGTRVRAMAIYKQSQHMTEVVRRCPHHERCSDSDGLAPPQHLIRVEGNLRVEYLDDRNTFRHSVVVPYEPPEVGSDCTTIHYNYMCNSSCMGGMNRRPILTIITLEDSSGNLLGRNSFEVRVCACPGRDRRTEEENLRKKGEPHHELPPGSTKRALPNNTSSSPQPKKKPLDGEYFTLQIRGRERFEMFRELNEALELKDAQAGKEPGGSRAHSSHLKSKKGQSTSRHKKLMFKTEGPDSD
# Summary of the method: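 Ratio endpoint: beta-lactamase cleavage of CCF4-AM, blue (460 nm) over green (530 nm). HCT116 reporter line; 16 h treatment, 37C; substrate 2 h RT.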
# [2] = TOX21_p53_BLA_p3_viability: Viability Assessment in the Tox21 HCT-116 p53 Agonism Beta-lactamase Assay, Phase 3 (AID 2283593);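 also: cells exposed to compound for 16 h before reading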
# Summary of the method: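 Cellular ATP was quantified by CellTiter-Glo luminescence, read after 30 min at room temperature. Beforehand, HCT116 cells (4000/well) received compound 5 h post-seeding, 217-fold diluted from DMSO, then incubated 16 h at 37C.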
# [3] = target: Cellular tumor antigen p53 (Homo sapiens) (UniProt P04637); assay: TOX21_p53_BLA_p3_ratio: Tox21 HCT-116 p53 Agonism Beta-lactamase Assay, Ratio, Phase 3 (AID 2283596)
# Summary of the method: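 Cells were seeded at 4000/well, rested 5 h at 37C, then dosed with DMSO compound solutions (217-fold dilution) for 16 h. CCF4-AM substrate was loaded for 2 h at room temperature, and the 460/530 nm emission ratio was fitted for gain of signal versus DMSO.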
# [4] = TOX21_p53_BLA_p4_viability: Viability Assessment in the Tox21 HCT-116 p53 Agonism Beta-lactamase Assay, Phase 4 (AID 2283597);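 also: hits lower the luminescence signal meaning cytotoxicity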
# Summary of the method: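 Cytotoxicity was inferred from loss of CellTiter-Glo luminescence. HCT116 cells had been dosed with compounds after 5 h plating, incubated 16 h at 37C and 5% CO2, and exposed to the CCF4-AM substrate for 2 h.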
# [5] = target: Cellular tumor antigen p53 (Homo sapiens) (UniProt P04637); assay: TOX21_p53_BLA_p5_ratio: Tox21 HCT-116 p53 Agonism Beta-lactamase Assay, Ratio, Phase 5 (AID 2283599)
# Summary of the method: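 Beta-lactamase reporter ratio (blue 460 nm over green 530 nm, 405 nm excitation) after 2 h CCF4-AM loading, in HCT-116 cells exposed 16 h at 37 C to compounds pinned at 217-fold dilution. Increases relative to DMSO baseline scored.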
# [6] = TOX21_p53_BLA_p5_viability: Viability Assessment in the Tox21 HCT-116 p53 Agonism Beta-lactamase Assay, Phase 5 (AID 2283600)
# Summary of the method: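 Luciferase-coupled ATP quantitation of cells treated for 16 h (37C, 5% CO2) with test chemicals delivered in DMSO via a 217-fold dilution; 4000 cells/well; reagent incubated 30 min at room temperature before luminescence reading.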
# [7] = target: Cellular tumor antigen p53 (Homo sapiens) (UniProt P04637); assay: TOX21_p53_BLA_p4_ratio: Tox21 HCT-116 p53 Agonism Beta-lactamase Assay, Ratio, Phase 4 (AID 2283601)
# Summary of the method: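 Signal is the blue/green (460nm/530nm) ratio of cleaved versus uncleaved CCF4-AM substrate, read after 2 h substrate loading. Cells were HCT116 carrying the p53-responsive beta-lactamase reporter, dosed 16 h at 37C, 5% CO2; CellTiter-Glo measured in parallel.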
# [8] = Tanguay_ZF_120hpf_MORT_legacy: (Legacy) Oregon State University Tanguay Lab 120 Hour Post-fertilization zebrafish Assay for Mortality (AID 2283633)
# Summary of the method: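 Dechorionated Tropical 5D wild-type zebrafish embryos, one per well from 6 hpf, were statically exposed at 28C in the dark until 120 hpf (0.64% DMSO final). Mortality was scored as present/absent by brightfield microscopy, fitted positively versus DMSO.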
# [9] = Tanguay_ZF_120hpf_YSE_legacy: (Legacy) Oregon State University Tanguay Lab 120 Hour Post-fertilization zebrafish Assay for Yolk Sac Edema (AID 2283634);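 as to AC50: actives raise the incidence of yolk sac edema above the DMSO baseline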
# Summary of the method: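 Tropical 5D wild-type embryos, dechorionated with pronase at 4 hpf, were exposed singly from 6 hpf to 120 hpf under static, sealed, dark conditions at 28C with 0.64% DMSO final. Yolk sac edema was scored present/absent by brightfield microscopy.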
# [10] = Tanguay_ZF_120hpf_AXIS_legacy: (Legacy) Oregon State University Tanguay Lab 120 Hour Post-fertilization zebrafish Assay for Body Axis Malformation (AID 2283635)
# Summary of the method: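 Tropical 5D wild-type zebrafish embryos, dechorionated with pronase at 4 hpf, were placed singly in wells at 6 hpf and exposed statically to test chemical (0.64% DMSO final) at 28C until 120 hpf, then scored by brightfield for body axis defects.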
# [11] = Tanguay_ZF_120hpf_EYE_legacy: (Legacy) Oregon State University Tanguay Lab 120 Hour Post-fertilization zebrafish Assay for Eye Malformation (AID 2283636);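 also: binary presence or absence of eye malformation scored by brightfield in 120 hpf larvae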
# Summary of the method: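 Binary brightfield scoring of eye defects at 120 hpf after static exposure from 6 hpf of single pronase-dechorionated wild-type embryos (28C, 0.64% DMSO). Non-mortality endpoints omitted where embryos died; fit vs DMSO.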
# [12] = Tanguay_ZF_120hpf_SNOU_legacy: (Legacy) Oregon State University Tanguay Lab 120 Hour Post-fertilization zebrafish Assay for Snout Malformation (AID 2283637)
# Summary of the method: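 Binary snout-malformation call at 120 hpf in wild-type 5D embryos, chorion removed by pronase, under static exposure from 6 hpf at 28C (0.64% DMSO). Embryos dying by 24 or 120 hpf excluded.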
# [13] = Tanguay_ZF_120hpf_JAW_legacy: (Legacy) Oregon State University Tanguay Lab 120 Hour Post-fertilization zebrafish Assay for Jaw Malformation (AID 2283638)
# Summary of the method: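 Tropical 5D wild-type embryos, dechorionated with pronase at 4 hpf, were placed singly per well at 6 hpf and statically exposed at 28C until 120 hpf (0.64% DMSO final). Jaw malformation scored as present/absent by brightfield microscopy at 120 hpf, analyzed relative to DMSO.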
# [14] = Tanguay_ZF_120hpf_OTIC_legacy: (Legacy) Oregon State University Tanguay Lab 120 Hour Post-fertilization zebrafish Assay for Otic Vesicle Malformation (AID 2283639)
# Summary of the method: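 Statically exposed wild-type 5D zebrafish embryos, kept sealed and dark at 28C through 120 hours post fertilization, were examined by brightfield microscopy for otic vesicle defects. Responses were recorded as present or absent and analysed relative to DMSO.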
# [15] = Tanguay_ZF_120hpf_PE_legacy: (Legacy) Oregon State University Tanguay Lab 120 Hour Post-fertilization zebrafish Assay for Pericardial Edema (AID 2283640);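 as to AC50: potency for increased incidence of pericardial edema versus DMSO baseline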
# Summary of the method: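 Tropical 5D wild-type zebrafish embryos were exposed statically to 120 hpf at 28C, sealed and foil-covered, in 0.64% DMSO final. Pericardial edema was scored present/absent by brightfield microscopy; dead embryos were not scored.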
# [16] = Tanguay_ZF_120hpf_BRAI_legacy: (Legacy) Oregon State University Tanguay Lab 120 Hour Post-fertilization zebrafish Assay for Brain Malformation (AID 2283641)
# Summary of the method: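 Tropical 5D wild-type zebrafish embryos were exposed statically in sealed, foil-covered plates at 28C until 120 hpf, with 0.64% (vol/vol) final DMSO. Brain malformation was scored present/absent by brightfield microscopy, relative to DMSO baseline.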
# [17] = Tanguay_ZF_120hpf_PFIN_legacy: (Legacy) Oregon State University Tanguay Lab 120 Hour Post-fertilization zebrafish Assay for Pectoral Fin Malformation (AID 2283648);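 also: each larva judged yes or no for fin defect by brightfield with dead larvae skipped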
# Summary of the method: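 Pectoral fin malformation was recorded as a binary endpoint at 120 hpf in wild-type Tropical 5D larvae, which had been dechorionated and exposed statically from 6 hpf at 28C in 0.64% DMSO. Dead embryos were excluded.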
# [18] = Tanguay_ZF_120hpf_CFIN_legacy: (Legacy) Oregon State University Tanguay Lab 120 Hour Post-fertilization zebrafish Assay for Caudal Fin Malformation (AID 2283649)
# Summary of the method: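 Tropical 5D wild-type embryos, dechorionated with pronase at 4 hpf, were placed singly in wells at 6 hpf and statically exposed to compound at 28C until 120 hpf (0.64% DMSO). Caudal fin malformation was scored present/absent by brightfield microscopy.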
# [19] = Tanguay_ZF_120hpf_SOMI_legacy: (Legacy) Oregon State University Tanguay Lab 120 Hour Post-fertilization zebrafish Assay for Somite Malformation (AID 2283647)
# Summary of the method: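 Tropical 5D wild-type zebrafish embryos, dechorionated with pronase at 4 hpf, were placed singly at 6 hpf and statically exposed until 120 hpf at 28C in 0.64% DMSO. Somite malformation was scored present/absent by brightfield microscopy versus DMSO.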
# [20] = Tanguay_ZF_120hpf_PIG_legacy: (Legacy) Oregon State University Tanguay Lab 120 Hour Post-fertilization zebrafish Assay for Pigmentation Malformation (AID 2283650)
# Summary of the method: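 Pigment malformation recorded as a binary call at 120 hpf in zebrafish (Tropical 5D) exposed singly from 6 hpf after pronase dechorionation. Static, sealed, 28C exposure, 0.64% DMSO; mortality excludes scoring; positive-direction fit against DMSO.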
compound,measurement,setting,value
CCC(C)N(C)C(=O)c1cc2ccccc2c(-c2ccccc2Cl)n1 (stereo not given),outcome,[1],inactive
same,outcome,[2],inactive
same,outcome,[3],inactive
same,outcome,[4],inactive
same,outcome,[5],inactive
same,outcome,[6],inactive
same,outcome,[7],inactive
same,outcome,[8],inactive
same,AC50,[9],20.4 µM (active)
same,outcome,[10],inactive
same,outcome,[11],inactive
same,outcome,[12],inactive
same,outcome,[13],inactive
same,outcome,[14],inactive
same,AC50,[15],6.53 µM (active)
same,outcome,[16],inactive
same,outcome,[17],inactive
same,outcome,[18],inactive
COC(=O)[C@H]1[C@H]2C[C@@H]3c4[nH]c5cc(OC)ccc5c4CCN3C[C@H]2C[C@@H](OC(=O)c2cc(OC)c(OC)c(OC)c2)[C@@H]1OC,outcome,[1],inactive
same,outcome,[2],inactive
same,outcome,[3],inactive
same,outcome,[4],inactive
same,outcome,[5],inactive
same,outcome,[6],inactive
same,outcome,[7],inactive
same,outcome,[8],inactive
same,outcome,[9],inactive
same,outcome,[10],inactive
same,outcome,[11],inactive
same,outcome,[12],inactive
same,outcome,[13],inactive
same,outcome,[14],inactive
same,outcome,[15],inactive
same,outcome,[16],inactive
same,outcome,[17],inactive
same,outcome,[18],inactive
CCCCCCCC(=O)OC,outcome,[1],inactive
same,outcome,[2],inactive
same,outcome,[3],inactive
same,outcome,[4],inactive
same,outcome,[6],inactive
same,outcome,[7],inactive
same,outcome,[8],inactive
same,outcome,[9],inactive
same,outcome,[10],inactive
same,outcome,[11],inactive
same,outcome,[12],inactive
same,outcome,[13],inactive
same,outcome,[14],inactive
same,outcome,[15],inactive
same,outcome,[16],inactive
same,outcome,[19],inactive
same,outcome,[17],inactive
same,outcome,[18],inactive
CCCCC(CC)CO (stereo not given),outcome,[1],inactive
same,outcome,[2],inactive
same,outcome,[3],inactive
same,outcome,[5],inactive
same,outcome,[6],inactive
same,outcome,[7],inactive
same,outcome,[8],inactive
same,outcome,[9],inactive
same,outcome,[10],inactive
same,outcome,[11],inactive
same,outcome,[12],inactive
same,outcome,[13],inactive
same,outcome,[14],inactive
same,outcome,[15],inactive
same,outcome,[16],inactive
same,outcome,[17],inactive
same,outcome,[18],inactive
c1ccc2occc2c1,outcome,[1],inactive
same,outcome,[2],inactive
same,outcome,[3],inactive
same,outcome,[4],inactive
same,outcome,[5],inactive
same,outcome,[6],inactive
same,outcome,[7],inactive
same,outcome,[8],inactive
same,outcome,[10],inactive
same,outcome,[11],inactive
same,outcome,[13],inactive
same,outcome,[14],inactive
same,outcome,[15],inactive
same,outcome,[16],inactive
same,outcome,[17],inactive
same,outcome,[18],inactive
CN(C)C(=O)NC1(c2ccccc2)CCN(CCC[C@]2(c3ccc(Cl)c(Cl)c3)CCCN(C(=O)c3ccccc3)C2)CC1,outcome,[1],inactive
same,outcome,[2],inactive
same,outcome,[3],inactive
same,outcome,[4],inactive
same,outcome,[6],inactive
same,outcome,[7],inactive
same,outcome,[8],inactive
same,outcome,[9],inactive
same,outcome,[10],inactive
same,outcome,[11],inactive
same,outcome,[12],inactive
same,outcome,[13],inactive
same,outcome,[14],inactive
same,outcome,[15],inactive
same,outcome,[16],inactive
same,outcome,[17],inactive
same,outcome,[18],inactive
same,outcome,[20],inactive
